PubChem BioAssay (NCI)
Several values for one entry are separate records, joined by “and”; a condition that tells them apart may be missing. Equal entries are not always repeated. About 83,000 compounds went through this panel and 20% of them were active in at least one assay; those are over-represented in the sample as a whole.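 Compound tested at a single concentration for 48 hours in 96-well plates; a percent growth value below 10 was scored as active.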 A structure can be active in one record and inactive in another. Activity calls are given as the source filed them.

Experiments:
Test in all cases: NCI-60 one-dose screen, 48 h (100 = growth as untreated, 0 = no growth, -100 = all killed)
Settings in all cases: 10 µM unless noted
NCI-H23 lung = tested on: NCI-H23 lung
NCI-H226 lung = tested on: NCI-H226 lung
NCI-H322M lung = tested on: NCI-H322M lung
HOP-62 NSCLC = tested on: HOP-62 NSCLC
NCI-H460 lung = tested on: NCI-H460 lung
HOP-92 NSCLC = tested on: HOP-92 NSCLC
NCI-H522 lung = tested on: NCI-H522 lung
786-0 renal = tested on: 786-0 renal
COLO 205 colon = tested on: COLO 205 colon
DU-145 prostate = tested on: DU-145 prostate
K-562 leukemia = tested on: K-562 leukemia
MALME-3M melanoma = tested on: MALME-3M melanoma
MDA-MB-231 breast = tested on: MDA-MB-231 breast
RXF 393 renal = tested on: RXF 393 renal
SF-268 CNS = tested on: SF-268 CNS
SF-539 CNS = tested on: SF-539 CNS
UACC-257 melanoma = tested on: UACC-257 melanoma
M14 melanoma = tested on: M14 melanoma
A549/ATCC NSCLC = tested on: A549/ATCC NSCLC
SF-295 CNS = tested on: SF-295 CNS

Measured: growth

O=C(CCc1ccc(O)cc1)N/N=C/c1cc(Br)ccc1O
inactive: NCI-H23 lung 61.4% | NCI-H226 lung 95.1% | NCI-H322M lung 38.9% | HOP-62 NSCLC 62.7% | NCI-H460 lung 29.7% | HOP-92 NSCLC 80.7% | NCI-H522 lung 77.5% | 786-0 renal 42% | COLO 205 colon 92% | DU-145 prostate 63.2% | K-562 leukemia 15.4% | MALME-3M melanoma 87.1% | MDA-MB-231 breast 59.7% | RXF 393 renal 76.6% | SF-268 CNS 48.3% | SF-539 CNS 39.9% | UACC-257 melanoma 55.5% | M14 melanoma 39.9%

O=C(N/N=C/c1ccc2c(c1)OCO2)c1ccncc1
inactive: NCI-H23 lung 99% and 101% | NCI-H226 lung 108% and 93.3% | NCI-H322M lung 114% and 94.6% | HOP-62 NSCLC 99.5% and 108% | NCI-H460 lung 101% and 111% | HOP-92 NSCLC 106% and 70.1% | A549/ATCC NSCLC 108% and 109% | 786-0 renal 109% and 101% | COLO 205 colon 101% and 110% | DU-145 prostate 114% and 113% | K-562 leukemia 106% | MALME-3M melanoma 110% and 82.1% | MDA-MB-231 breast 94.5% and 108% | RXF 393 renal 114% and 103% | SF-268 CNS 109% and 102% | SF-295 CNS 113% and 107% | SF-539 CNS 101% and 123% | UACC-257 melanoma 92.9% and 112% | M14 melanoma 105% and 103%

NS(=O)(=O)c1cc2c(cc1Cl)NC(C(Cl)Cl)NS2(=O)=O (stereo unspecified)
inactive: NCI-H23 lung 120% and 106% | NCI-H226 lung 108% and 99.3% | NCI-H322M lung 98.8% and 101% | HOP-62 NSCLC 104% and 122% | NCI-H460 lung 110% and 114% | HOP-92 NSCLC 96.3% | NCI-H522 lung 96.7% and 104% | 786-0 renal 87.6% and 104% | COLO 205 colon 109% and 113% | DU-145 prostate 108% and 112% | K-562 leukemia 97% and 93.9% | MALME-3M melanoma 107% | MDA-MB-231 breast 105% and 108% | RXF 393 renal 112% and 128% | SF-268 CNS 107% and 104% | SF-295 CNS 118% and 111% | SF-539 CNS 104% | UACC-257 melanoma 84.4% and 95% | M14 melanoma 97.5% and 107%

COc1ccc(S(=O)(=O)N2CCOCC2)cc1NC(=O)c1[nH]c(C)c2c1CCCCC2=O
inactive: NCI-H23 lung 104% and 59% | NCI-H226 lung 104% and 62% | NCI-H322M lung 105% and 64.6% | HOP-62 NSCLC 109% and 33.8% | NCI-H460 lung 103% and 75.9% | NCI-H522 lung 100% and 40.9% | A549/ATCC NSCLC 97.2% and 61.7% | 786-0 renal 107% and 93.4% | COLO 205 colon 113% and 34.8% | DU-145 prostate 107% and 81.5% | K-562 leukemia 105% and 46.1% | MALME-3M melanoma 103% and 53.9% | MDA-MB-231 breast 110% and 44.6% | RXF 393 renal 109% and 37.7% | SF-268 CNS 98.5% and 72.1% | SF-295 CNS 100% and 60.7% | SF-539 CNS 95.4% and 43.6% | UACC-257 melanoma 101% and 58.7% | M14 melanoma 109% and 102%

COc1ccc(-c2ncnc3c2ncn3C/C=C/CCl)cc1
inactive: NCI-H23 lung 63.6% and 80.5% | NCI-H226 lung 89.4% and 81.5% | NCI-H322M lung 100% and 105% | HOP-62 NSCLC 98.7% and 95.9% | NCI-H460 lung 67.5% and 97.1% | HOP-92 NSCLC 37.9% and 62.9% | A549/ATCC NSCLC 81.2% and 75% | 786-0 renal 70.2% and 80% | COLO 205 colon 87.5% and 94.1% | DU-145 prostate 81.8% and 112% | K-562 leukemia 67.2% and 77.5% | MALME-3M melanoma 61.8% and 49.7% | MDA-MB-231 breast 88.8% and 89.2% | SF-268 CNS 87.7% and 86.8% | SF-295 CNS 109% and 92.6% | SF-539 CNS 75.9% and 98.9% | UACC-257 melanoma 80.5% and 77.7% | M14 melanoma 70.9% and 87%
7.94% (active) and 42.6% (inactive): RXF 393 renal

CC(C)(C)c1ccc(O)c(CNC2CCCCC2)c1
9.74% (active) and 107% (inactive): COLO 205 colon
inactive: NCI-H23 lung 96.6% and 90.8% | NCI-H226 lung 96.5% and 81.2% | NCI-H322M lung 97.6% and 100% | HOP-62 NSCLC 119% and 88.9% | NCI-H460 lung 103% and 93.6% | HOP-92 NSCLC 72.4% and 84.3% | A549/ATCC NSCLC 99.2% and 84.7% | 786-0 renal 96.1% and 80.4% | DU-145 prostate 130% and 108% | K-562 leukemia 48.7% and 75.4% | MALME-3M melanoma 115% and 97.9% | MDA-MB-231 breast 101% and 97.2% | RXF 393 renal 96.5% and 59.5% | SF-268 CNS 114% and 96.8% | SF-295 CNS 104% | SF-539 CNS 114% and 95.6% | UACC-257 melanoma 108% and 95.2% | M14 melanoma 87.1% and 101%

COc1ccccc1/C=N\N=C(N/N=C/c1ccccc1OC)N/N=C/c1ccccc1OC
inactive: NCI-H23 lung 58% and 27.5% | NCI-H226 lung 85.7% and 46.5% | NCI-H322M lung 56.5% and 15.1% | HOP-62 NSCLC 74.8% and 26.9% | NCI-H460 lung 46.3% and 12.8% | NCI-H522 lung 38.6% and 17.3% | A549/ATCC NSCLC 61.1% and 27.1% | 786-0 renal 74.4% and 35.8% | COLO 205 colon 75.6% and 34.6% | DU-145 prostate 71.5% and 53.4% | K-562 leukemia 34.1% and 11.4% | MALME-3M melanoma 52.1% | MDA-MB-231 breast 73.8% and 51.3% | RXF 393 renal 94.5% and 60.1% | SF-268 CNS 63.6% and 25.6% | SF-295 CNS 52.1% | SF-539 CNS 83.7% and 42.1% | UACC-257 melanoma 90.9% and 31% | M14 melanoma 59.9% and 26.6%

COc1ccc(CCN(C)CCCC(C#N)(c2ccc(OC)c(OC)c2)C(C)C)cc1OC (stereo unspecified)
inactive: NCI-H23 lung 86.9% and 106% and 86.1% | NCI-H226 lung 113% and 102% and 101% | NCI-H322M lung 96.4% and 91.3% | HOP-62 NSCLC 90.8% and 86.4% | NCI-H460 lung 95.5% and 111% and 102% | NCI-H522 lung 98.8% and 91.6% | A549/ATCC NSCLC 87.5% and 104% and 101% | 786-0 renal 93.7% and 88.8% and 107% | COLO 205 colon 100% and 109% and 101% | DU-145 prostate 103% and 96.6% | K-562 leukemia 72.5% and 95.2% | MALME-3M melanoma 93.8% and 102% and 89.6% | MDA-MB-231 breast 85.2% and 95.4% and 99.3% | RXF 393 renal 103% and 96.2% and 96.3% | SF-268 CNS 97.4% and 103% and 96.2% | SF-295 CNS 74.7% and 67.2% and 100% | SF-539 CNS 107% and 87.8% and 110% | UACC-257 melanoma 91.8% and 96.1% and 89.5% | M14 melanoma 102% and 86.1% and 94.2%
